# ± gives the standard deviation.
# Key:
# Details in all cases: modulator concentration 10 µM
# [1] = system: RAW-Dual (murine macrophage reporter line); experiment: NF-kB reporter (SEAP) activity fold change vs agonist alone; higher = enhanced NF-kB activity
# How it was run: (§1)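 Overnight stimulation with a PRR agonist followed pre-incubation for 1 hour at 37 °C with compound at 10 μM final. This was done in RAW-Dual murine macrophage reporter cells seeded at 50 000 per well in 384-well plates. NF-κB (SEAP, QUANTI-Blue absorbance at 620 nm) and IRF (Lucia luciferase, QUANTI-Luc luminescence) were read from the supernatant. Each reporter's fold change relative to the mean agonist-only control on the same plate was averaged over replicate plates.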
# [2] = system: RAW-Dual (murine macrophage reporter line); experiment: IRF reporter (Lucia luciferase) activity fold change vs agonist alone; higher = enhanced IRF activity
# How it was run: as §1
# [3] = system: RAW-Dual (murine macrophage reporter line); experiment: viability score (confluency relative to resting cells, overnight) (fraction); higher = more viable, active = viable (0.7 or more)
# How it was run: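 RAW-Dual macrophages in 384-well plates were treated overnight with compound at 10 μM final. IncuCyte imaging recorded confluency, and IncuCyte software built two confluency masks across every imaged well. The viability score expresses confluency relative to resting cells and was judged against a cutoff, which a compound met only if both masks exceeded 70% of resting cells.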
# [4] = agonist: CpG ODN 1826 0.5 ug/mL
SMILES,"NF-kB reporter [1, 4]",NF-kB reporter ([1]; agonist: LPS 0.1 ug/mL),NF-kB reporter ([1]; agonist: MPLA […]),IRF reporter ([2]; agonist: 3'3'-cGAMP 10 ug/mL),IRF reporter ([2]; agonist: LPS 0.1 ug/mL),IRF reporter ([2]; agonist: MPLA […]),viability score [3]
CCOC(=O)C1=C(C)N(c2ccc(OC)cc2)C(=O)C1=Cc1ccc(C(=O)O)cc1,0.751 ± 0.13,1.12 ± 0.087,0.984 ± 0.076,0.642 ± 0.022,1.32 ± 0.16,1.39 ± 0.15,0.997 (active)
COc1cc(C=C2SC(=S)NC2=O)ccc1OCCC(C)C,0.847 ± 0.074,0.969 ± 0.049,1.09 ± 0.11,1.03 ± 0.047,1.43 ± 0.12,1.61 ± 0.2,1 (active)
S=C(NCc1ccc2c(c1)OCO2)N1CCN(c2ncnc3c2oc2ccccc23)CC1,0.943 ± 0.19,1.6 ± 0.5,2.24 ± 0.18,0.623 ± 0.021,1.35 ± 0.27,1.96 ± 0.42,0.958 (active)
CC(=O)Nc1cccs1,1.09 ± 0.14,1.06 ± 0.072,0.986 ± 0.035,0.944 ± 0.12,1.07 ± 0.11,1.04 ± 0.078,0.998 (active)
Cc1ccc(C(=O)N(CCCN)[C@@H](c2nc3cc(Cl)ccc3c(=O)n2Cc2ccccc2)C(C)C)cc1,0.186 ± 0.034,0.318 ± 0.13,0.59 ± 0.089,0.209 ± 0.057,0.52 ± 0.23,0.241 ± 0.09,0.0279 (inactive)
COc1ccc(Nc2nc(N3CCCCC3)c3cnn(C)c3n2)cc1,0.753 ± 0.043,1.23 ± 0.096,1.08 ± 0.048,0.388 ± 0.02,0.967 ± 0.097,1.23 ± 0.12,0.969 (active)
Cc1cc(OCc2nc(-c3ccc(Cl)cc3Cl)no2)ccc1Br,1.03 ± 0.17,0.988 ± 0.12,1.63 ± 0.8,0.984 ± 0.039,1.15 ± 0.13,1.15 ± 0.21,1.01 (active)
CC(C)(C)NCC(O)COc1cccc2c1CCC(=O)N2.Cl (configuration not stated),1.14 ± 0.17,1.12 ± 0.25,1.03 ± 0.12,0.941 ± 0.037,1.33 ± 0.26,1.03 ± 0.19,0.995 (active)
COc1ccc(C=Nn2cnnc2)cc1COc1cc(C)c(Cl)cc1C(C)C,0.854 ± 0.088,0.761 ± 0.04,0.984 ± 0.095,1.21 ± 0.11,1.03 ± 0.06,1.3 ± 0.11,0.995 (active)
CN1CCN(C2=Nc3cc(Cl)ccc3Nc3ccccc32)CC1,0.713 ± 0.058,0.941 ± 0.057,1.13 ± 0.1,0.924 ± 0.064,1.47 ± 0.11,1.46 ± 0.12,0.981 (active)
CCOC(=O)C1=C(C)OC(N)=C(C#N)C1c1ccc(O)c(OCC)c1 (configuration not stated),1.19 ± 0.075,1.04 ± 0.064,1.07 ± 0.099,0.939 ± 0.038,1.31 ± 0.12,1.16 ± 0.11,1.01 (active)
O=C(OC1Cc2c(O)cc(O)cc2OC1c1cc(O)c(O)c(O)c1)c1cc(O)c(O)c(O)c1 (configuration not stated),0.321 ± 0.094,1.04 ± 0.083,1.02 ± 0.092,0.822 ± 0.029,1.13 ± 0.22,1.06 ± 0.1,1.01 (active)
COC(=O)C1C(=O)CC(C)(O)C(C(=O)OC)C1c1ccc2c(c1)OCO2 (configuration not stated),1.03 ± 0.088,1.08 ± 0.081,0.958 ± 0.085,1 ± 0.038,1.57 ± 0.16,1.14 ± 0.11,0.989 (active)
CC(=O)Nc1c(-c2ccc3ccccc3c2)nc2ccccn12,1.37 ± 0.33,0.942 ± 0.079,1.07 ± 0.11,0.949 ± 0.032,1.14 ± 0.15,1.16 ± 0.14,0.995 (active)
CCN(CC)CCNC(=O)c1cc(S(C)(=O)=O)ccc1OC.Cl,1.02 ± 0.13,1.16 ± 0.078,0.975 ± 0.021,0.94 ± 0.056,0.989 ± 0.11,1 ± 0.13,0.998 (active)
O=C(Nc1ccc(Br)cc1)c1cccc(S(=O)(=O)NC2CCCCC2)c1,0.746 ± 0.057,0.846 ± 0.076,1.24 ± 0.035,0.527 ± 0.019,1.04 ± 0.14,1 ± 0.17,0.983 (active)
CNCC[C@H](Oc1cccc2ccccc12)c1cccs1,0.087 ± 0.0072,0.8 ± 0.08,1.08 ± 0.058,0.262 ± 0.019,1.02 ± 0.2,1.01 ± 0.27,0.333 (inactive)
CCN(CC)c1ccc2cc(-c3nnc(NCc4ccccc4)s3)c(=O)oc2c1,1.12 ± 0.15,1.14 ± 0.072,0.912 ± 0.07,0.598 ± 0.026,1.47 ± 0.25,1.28 ± 0.22,0.997 (active)
Cc1ccc(OCCSc2nc3ccccc3c(=O)[nH]2)cc1C,0.728 ± 0.2,1.11 ± 0.13,1.02 ± 0.13,0.886 ± 0.025,1.03 ± 0.22,1.19 ± 0.24,0.818 (active)
Cc1cc(=O)[nH]c(-n2nc(C)c(CCC(=O)N3CCN(C)CC3)c2C)n1,1.16 ± 0.092,1.13 ± 0.089,0.977 ± 0.028,1.01 ± 0.084,1.05 ± 0.12,0.931 ± 0.095,0.994 (active)
Cc1ccc(Nc2nccc(N(C)c3ccc4c(C)n(C)nc4c3)n2)cc1S(N)(=O)=O,0.71 ± 0.11,1.84 ± 0.36,2.52 ± 0.16,0.146 ± 0.014,0.835 ± 0.15,1.18 ± 0.14,0.78 (active)
OCCSCCc1ccncc1,1.03 ± 0.083,1.05 ± 0.086,1.01 ± 0.047,1.02 ± 0.23,0.995 ± 0.07,1.02 ± 0.17,1 (active)
Cc1ccccc1CNC(=O)CN(c1cccc(C(F)(F)F)c1)S(C)(=O)=O,1.11 ± 0.097,1.07 ± 0.11,1.03 ± 0.041,0.956 ± 0.095,1.11 ± 0.13,1.03 ± 0.24,1 (active)
COc1cc(C(C)=O)ccc1OCCCN1CCC(c2noc3cc(F)ccc23)CC1,0.986 ± 0.15,1.17 ± 0.31,0.924 ± 0.056,0.834 ± 0.027,1.19 ± 0.2,1.12 ± 0.11,0.991 (active)
O=S1(=O)N=C(SCc2ccccc2)Nc2ccc(Cl)cc21,0.76 ± 0.059,0.913 ± 0.067,1.16 ± 0.11,0.718 ± 0.074,1.08 ± 0.12,1.11 ± 0.3,1.02 (active)
O=C(CCCN1C(=O)c2cccc3cccc(c23)C1=O)NCCO,1.04 ± 0.061,0.976 ± 0.078,0.963 ± 0.025,1 ± 0.072,1.12 ± 0.052,1.05 ± 0.1,0.995 (active)
